Several values for one entry are separate records, joined by “and”; a condition that tells them apart may be missing. Equal values may be shown once. Out of some 5,500 compounds screened, about 2,000 (36%) were called active. Roughly 18% stayed inconclusive and do not appear here. Rule as the data show it: active = normalized growth mostly below about 0.91 (no sharp cut-off); inconclusive = no clear call, values can overlap the other calls; inactive = mostly above about 0.92. This is one part of the list.
Experiment: chemical genetic growth profiling, strain panel (AID 1159580);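 also: tested at 20 µM; growth read once vehicle control cultures reached saturation at 30 °C; 1 = growth at the plate median or of vehicle wells; lower values mean less growth of the strain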
Conditions: S. cerevisiae deletion strains, growth OD

Measured: normalized growth

C[n+]1c2cc(N)ccc2cc2ccc(N)cc21
0.724 (active) and 0.882 (inactive): locus YHR030C, strain SLT2, stronger effect = lower value
active: locus YAL013W, strain DEP1, stronger effect = lower value 0.748 | locus YAL021C, strain ccr4, stronger effect = lower value 0.335 | locus YAL026C, strain drs2, stronger effect = lower value 0.586 | locus YAL030W, strain snc1, stronger effect = lower value 0.505 | locus YBL061C, strain skt5, stronger effect = lower value 0.616 | locus YBR009C, strain hhf1, stronger effect = lower value 0.356 | locus YBR023C, strain chs3, stronger effect = lower value 0.666 | locus YBR229C, strain ROT2, stronger effect = lower value 0.888 | locus YBR231C, strain swc5, stronger effect = lower value 0.359 | locus YBR279W, strain paf1, stronger effect = lower value 0.701 | locus YCL011C, strain gbp2, stronger effect = lower value 0.438 | locus YCL016C, strain dcc1, stronger effect = lower value 0.331 | locus YCL029C, strain bik1, stronger effect = lower value 0.67 | locus YCL069W, strain vba3, stronger effect = lower value 0.588 | locus YCR088W, strain abp1, stronger effect = lower value 0.55 | locus YDL005C, strain med2, stronger effect = lower value 0.572 | locus YDL035C, strain GPR1, stronger effect = lower value 0.72 | locus YDL040C, strain nat1, stronger effect = lower value 0.718 | locus YDL074C, strain BRE1, stronger effect = lower value 0.575 | locus YDL101C, strain DUN1, stronger effect = lower value 0.761 | locus YDL134C, strain PPH21, stronger effect = lower value 0.726 | locus YDL192W, strain arf1, stronger effect = lower value 0.844 | locus YDR001C, strain nth1, stronger effect = lower value 0.74 | locus YDR069C, strain doa4, stronger effect = lower value 0.591 | locus YDR101C, strain arx1, stronger effect = lower value 0.81 | locus YDR137W, strain rgp1, stronger effect = lower value 0.616 | locus YDR150W, strain NUM1, stronger effect = lower value 0.831 | locus YDR159W, strain sac3, stronger effect = lower value 0.77 | locus YDR162C, strain NBP2, stronger effect = lower value 0.723 | locus YDR195W, strain ref2 1.22 [resistant] | locus YDR297W, strain sur2, stronger effect = lower value 0.652 | locus YDR318W, strain mcm21, stronger effect = lower value 0.834 | locus YDR334W, strain swr1, stronger effect = lower value 0.412 | locus YDR335W, strain msn5, stronger effect = lower value 0.499 | locus YDR388W, stronger effect = lower value 0.722 | locus YDR392W, strain spt3, stronger effect = lower value 0.352 | locus YDR502C, strain sam2, stronger effect = lower value 0.793 | locus YEL003W, strain gim4, stronger effect = lower value 0.491 | locus YEL037C, strain rad23, stronger effect = lower value 0.437 | locus YEL061C, strain CIN8 (second series), stronger effect = lower value 0.652 | locus YEL061C, strain CIN8, stronger effect = lower value 0.851 | locus YER015W, strain faa2, stronger effect = lower value 0.498 | locus YER016W, strain bim1, stronger effect = lower value 0.479 | locus YER111C, strain swi4, stronger effect = lower value 0.633 | locus YER155C, strain BEM2 (second series), stronger effect = lower value 0.272 | locus YER167W, strain BCK2, stronger effect = lower value 0.754 | locus YFR010W, strain ubp6, stronger effect = lower value 0.536 | locus YGL086W, strain mad1, stronger effect = lower value 0.778 | locus YGL173C, strain kem1, stronger effect = lower value 0.481 | locus YGL227W, strain vid30, stronger effect = lower value 0.671 | locus YGL240W, strain doc1, stronger effect = lower value 0.63 | locus YGL248W, strain PDE1, stronger effect = lower value 0.758 | locus YGL253W, strain hxk2, stronger effect = lower value 0.425 | locus YGR078C, strain PAC10, stronger effect = lower value 0.722 | locus YGR135W, strain pre9, stronger effect = lower value 0.777 | locus YGR229C, strain SMI1, stronger effect = lower value 0.704 | locus YGR252W, strain gcn5, stronger effect = lower value 0.531 | locus YHR013C, strain ard1, stronger effect = lower value 0.397 | locus YHR027C, strain rpn1, stronger effect = lower value 0.546 | locus YHR079C, strain IRE1 (second series), stronger effect = lower value 0.779 | locus YHR079C, strain IRE1, stronger effect = lower value 0.841 | locus YHR129C, strain ARP1, stronger effect = lower value 0.897 | locus YHR142W, strain chs7, stronger effect = lower value 0.44 | locus YHR200W, strain rpn10, stronger effect = lower value 0.682 | locus YIL066C, strain RNR3, stronger effect = lower value 0.792 | locus YIL073C, strain SPO22, stronger effect = lower value 0.534 | locus YIR030C, strain dcg1, stronger effect = lower value 0.859 | locus YJL092W, strain hpr5, stronger effect = lower value 0.253 | locus YJL095W, strain BCK1 (second series), stronger effect = lower value 0.487 | locus YJL095W, strain BCK1, stronger effect = lower value 0.486 and 0.879 | locus YJL115W, strain asf1, stronger effect = lower value 0.369 | locus YJL129C, strain trk1, stronger effect = lower value 0.773 | locus YJL134W, strain LCB3, stronger effect = lower value 0.912 | locus YJL154C, strain vps35, stronger effect = lower value 0.808 | locus YJL164C, strain tpk1, stronger effect = lower value 0.417 | locus YJL166W, strain qcr8, stronger effect = lower value 0.392 | locus YJL168C, strain set2, stronger effect = lower value 0.91 | locus YJL187C, strain SWE1 (second series), stronger effect = lower value 0.708 | locus YJR043C, strain POL32, stronger effect = lower value 0.703 | locus YJR075W, strain HOC1, stronger effect = lower value 0.566
inactive: locus YBR021W, strain FUR4, stronger effect = lower value 1.11 | locus YBR171W, strain sec66, stronger effect = lower value 0.934 | locus YDL185W, strain tfp1, stronger effect = lower value 0.938 | locus YER110C, stronger effect = lower value 0.961 | locus YER155C, strain BEM2, stronger effect = lower value 0.935 | locus YGL078C, strain dbp3, stronger effect = lower value 0.937 | locus YGL167C, strain pmr1, stronger effect = lower value 0.938 | locus YHR094C, strain hxt1, stronger effect = lower value 0.939 | locus YIL125W, strain kgd1, stronger effect = lower value 0.945 | locus YJR066W, strain TOR1, stronger effect = lower value 0.849

— PubChem BioAssay AID1159580 (chemical genetic matrix, 2015)
